Sampled rows, rich in hits. Any-hit rate of the full collection: about 3%.
SENP7 inh: blocks the human protease SENP7; Q9BQF6; recombinant SENP7, Z-RLRGG-aminoluciferin luminescence, 40 min; inhibition, % at 5 µM; actives 1.5% (n = 330,000);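 active = inhibition above about 50% at the single test dose, limit read from the data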;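 note: plate controls were DMSO with enzyme for no effect and no enzyme buffer wells for full effect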
Target sequence (Q9BQF6 706-1050 limits assumed): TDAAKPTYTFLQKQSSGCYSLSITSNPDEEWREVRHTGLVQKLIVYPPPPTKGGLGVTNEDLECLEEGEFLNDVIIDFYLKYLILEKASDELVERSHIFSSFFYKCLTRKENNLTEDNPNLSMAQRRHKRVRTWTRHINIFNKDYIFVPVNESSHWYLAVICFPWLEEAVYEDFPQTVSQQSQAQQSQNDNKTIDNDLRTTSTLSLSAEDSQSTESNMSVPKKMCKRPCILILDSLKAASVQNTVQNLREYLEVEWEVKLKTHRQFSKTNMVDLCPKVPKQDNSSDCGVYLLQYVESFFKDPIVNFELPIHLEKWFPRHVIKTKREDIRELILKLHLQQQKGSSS
SENP8 block-1: SENP8 protease inhibition | inhibition, % at 10 µM | Q96LD8 | purified SENP8, Z-RLRGG-aminoluciferin cleavage, luminescence | AID 2540 | actives 1.2% (n = 330,000); in the data active = inhibition above about 50%
SENP6 inh: inhibitors of human SENP6 protease. inhibition, % at 10 µM. Recombinant SENP6 catalytic domain, aminoluciferin luminescence. actives 1.8% (n = 330,000). Q9GZR1;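 active = inhibition above about 50% at the single tested dose, limit read from the data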;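 note: plate controls were DMSO wells with enzyme for no effect and DMSO wells lacking enzyme for full effect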
SENP8 block-2: SENP8 (human) protease inhibition | Q96LD8 | recombinant SENP8, Nedd8 substrate fluorescence | inhibition, % at 20 µM | actives 0.64% (n = 360,000); in the data active = inhibition mostly above about 40%, no sharp cut-off; inactive = mostly below about 27%
TRAIL sens C8: caspase-8 TRAIL sensitization. NB7+C8 cells + TRAIL, ATPlite viability luminescence. inhibition (viability loss, TRAIL sensitization), % at 10 µM. actives 1% (n = 360,000);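 active = compounds causing at least 50% loss of cell viability in the single-dose screen, relative to plate controls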
PPC-1+TRAIL kill: compounds killing PPC-1 cancer cells with TRAIL present (potentiator screen, no TRAIL-free arm). cell killing (% activity), % at 4 µM or 5 µM. AID 1443. actives 0.41% (n = 220,000). PPC-1 cells + TRAIL, ATPLite viability luminescence;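 active = cell killing above 50% in the first pass at 4 µM, then a duplicate retest at 5 µM averaging 50% or more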;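 note: plate controls were cells with TRAIL plus DMSO for no effect and medium-only wells lacking cells for full effect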
SENP8 conf: confirmation of human SENP8 protease inhibitors; AID 488912; inhibition, % at 12.5 µM; Recombinant SENP8, Z-RLRGG-aminoluciferin luminescence, 60 min; actives 40% (n = 6,200); shares compounds with SENP7 inh;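 active = mean inhibition across replicates above about 50%, limit read from the data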
SENP6 confirm: human SENP6 inhibition, confirmed; shares compounds with SENP7 inh; recombinant SENP6, Z-RLRGG-aminoluciferin luminescence; inhibition, % at 12.5 µM; actives 58% (n = 6,200); AID 488915
SENP7 conf: human SENP7 inhibition, confirmed; shares compounds with SENP7 inh; recombinant SENP7, Z-RLRGG-aminoluciferin luminescence, 40 min; inhibition, % at 12.5 µM; actives 69% (n = 6,200); AID 488917
Casp3 select: selectivity test for SENP inhibitors: human caspase-3 inhibition; shares compounds with SENP7 inh; purified caspase-3, Z-DEVD-aminoluciferin luminescence, 60 min; inhibition, % at 12.5 µM; actives 60% (n = 6,200);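 active = mean inhibition above about 50%, limit read from the data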;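 note: plate controls were enzyme with DMSO for no effect and wells without caspase-3 for full effect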
Luc interf: interferes with luciferase luminescence in SENP counter-screen. shares compounds with SENP7 inh. Pre-incubated SENP8/Z-RLRGG-aminoluciferin, luciferase luminescence interference. inhibition, % at 12.5 µM. actives 39% (n = 6,200);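 active = mean inhibition above about 50% when retested at one dose, limit read from the data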;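 note: plate controls were DMSO wells with completed reaction for no effect and substrate without enzyme for full effect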
The depositor's hits bear a star; i = inactive; . = no result given.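 Rule for the calls, unless noted: active = mean inhibition above about 50% in the one-dose retest (limit read from the data); inactive = the rest.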

SMILES	SENP7 inh	SENP8 block-1	SENP6 inh	SENP8 block-2	TRAIL sens C8	PPC-1+TRAIL kill	SENP8 conf	SENP6 confirm	SENP7 conf	Casp3 select	Luc interf
CCN(CC)C(=O)c1nc[nH]c1C(=O)N1CCc2ccccc2C1	0.3	-0.5	13.7	11.6	-17.1	.	.	.	.	.	.
Cc1cc(C)c(NC(=O)C2CCCCN2C)c(C)c1 (stereo unspecified)	79.6*	-2.5	-25.3	13.6	-7.8	-7.9	7.7	10.4	-2.6	1.5	-1.2
C[C@H](CO)N1C[C@H](C)[C@H](CN(C)S(=O)(=O)c2ccc(Cl)cc2)OCc2cnnn2CCCC1=O	.	.	.	6.7	-0.5	.	.	.	.	.	.
O=C(NC(=S)NN1CCOCC1)c1cc(Br)ccc1Cl	3.0	-10.6	-8.8	3.5	-7.7	.	.	.	.	.	.
CCN(C(=O)COC(=O)CSc1ccc(C(N)=O)cc1[N+](=O)[O-])C1CCCCC1	-2.9	-5.0	-1.6	4.1	-9.0	.	.	.	.	.	.
COc1cccc(C(=O)/C=C/Nc2ccc(S(=O)(=O)Nc3ncccn3)cc2)c1	35.4	20.8	62.5*	-385.6	-6.9	8.3	4.3	4.6	-2.1	20.2	-5.0
O=c1c2c(nc3cc(-c4ccc(Br)cc4)[nH]n13)CCCC2	30.3	15.6	35.9	-20.7	43.2	.	.	.	.	.	.
CN1CCN(C(=O)CCCN2C(=O)/C(=C/c3cccc(Br)c3)SC2=S)CC1	-3.5	4.9	52.2*	20.1	34.7	.	46.9	36.8	44.2	21.7	35.8
Oc1ccc(C=Nc2cccc3ncccc23)c(O)c1	46.1	44.1	91.2*	22.9	9.9	11.7	11.7	17.3	0.8	3.9	2.0
O=C(NCCS(=O)(=O)N1CCN(c2ccccc2)CC1)C1CCCCC1	.	.	.	12.0	-13.2	.	.	.	.	.	.
Cc1c(C#N)c(O)[nH]c(=O)c1N=Nc1ccc(S(N)(=O)=O)cc1	-19.7	26.5	51.2*	26.0	-2.5	.	42.6	37.5	71.1*	75.2*	51.8*
COc1cc(/C=N/NC(=O)c2ccccc2)ccc1O	-13.5	-18.7	-15.2	-31.5	6.0	32.4	.	.	.	.	.
COc1ccc(-c2c(-c3ccc(OC)nc3)c3ccccc3n2C)cc1	11.2	-2.5	4.0	i	19.0	.	.	.	.	.	.
Nc1nn(-c2cccc(F)n2)cc1-c1ccccc1	91.6*	83.7*	86.9*	7.2	33.0	24.7	-28.0	80.8*	97.2*	82.6*	26.9
Cc1ccc(C(=O)OCC(=O)NC(C)c2ccccc2)s1 (stereo unspecified)	4.5	-10.5	-2.3	5.7	-12.0	.	.	.	.	.	.
O=C(N/N=C/c1cccnc1)c1[nH]ncc1Br	26.1	1.3	-9.2	-1.4	9.9	5.5	.	.	.	.	.
O=C(Cc1cccs1)Nc1ccc(-c2nc3ccccc3[nH]2)cc1	84.5*	17.1	59.0*	-399.2	42.6	34.3	14.9	18.1	86.9*	67.5*	31.6
Cc1ccc(NCc2nc3ccccc3n2C)c(C)c1	79.5*	71.4*	75.9*	12.3	83.2*	.	83.4*	82.7*	95.1*	88.0*	84.7*
N#Cc1ccccc1NC(=O)COC(=O)COc1ccccc1[N+](=O)[O-]	3.3	1.9	-12.1	-27.1	16.6	-4.9	.	.	.	.	.
O=[N+]([O-])c1cc(-c2cnc3ccccc3n2)ccc1Cl	50.7*	0.7	6.6	-16.2	-1.5	15.9	-19.2	-9.1	10.8	23.5	7.8
O=[N+]([O-])c1ccc(-c2ccc(C=Nc3cccc4ccccc34)o2)cc1	52.2*	44.8	83.2*	-285.2	-3.1	33.4	-4.9	2.2	4.2	8.1	-1.7

Screening results (PubChem)
